This is an account of results in PubChem BioAssay AID493072 (Broad Institute, 2011).

The assay can be described thus: LuxS/LuxPQ-dependent luminescence inhibition, V. harveyi – dry powder, set 2, dose response (AID 493072).

Molecules are shown by their SMILES. Results with a measured potency or affinity are listed apart. Active and inactive are the calls of the source.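 The calls were made as follows: active = signal drops and a fitted half-effect dose is at or below ten times that sample's top valid dose; inconclusive = flat fit with a moderate drop, or a poor fit; inactive = the rest.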

On to `CCc1ccc(C(=O)Nc2ccc(Br)cn2)cc1`, for which the outcome was inactive.
